Measured values from PubChem BioAssay (NCATS).
Values joined by “and” are separate entries in the source; they are usually repeats but may differ in a detail not shown here. Equal entries are not always repeated. Results filed as inconclusive are left out. Where a call stands in place of a potency, no number is given. Active and inactive are the calls of the source. Calls follow the shape of the dose curve; as a rule, active = well fitted curve in the direction sought with a large enough effect; inconclusive = small, poorly fitted or top-dose-only effect, or another doubt; inactive = no such curve, though single readings can be large; an effect the other way counts as inactive or inconclusive.

Legend:
[1] = tested on: Zika virus NS2B-NS3 protease (unlinked complex); test: Primary screen GU Rhodamine qHTS for Zika virus inhibitors: Unlinked NS2B-NS3 protease assay (AID 1347159); conditions: Recombinant ZIKV NS2B-NS3 protease, Rhodamine110 substrate fluorescence; series mostly up to 107 µM; also: nearly all actives have a fitted effect of over 60% in size
In short: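 In dose–response format, inhibition of unlinked protease (25 nM) was measured with 1.5 microM bis-peptide Rhodamine110 substrate. Aprotinin served as the intraplate control.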

[2] = tested on: Zika virus NS2B-NS3 protease (linked construct); test: Primary screen NINDS Rhodamine qHTS for Zika virus inhibitors (AID 1347160); conditions: purified NS2B-NS3 protease, Rhodamine110 substrate fluorescence; series mostly up to 57.1 µM; also: nearly all actives have a fitted effect of over 55% in size
In short: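 Each compound, titrated, sat 15 min with 25 nM linked protease before 1.5 microM Rhodamine110 substrate went in. Fluorescence gain over the next 15 min, in pH 8.0 Tris with Tween 20, gave Hill-fitted curves.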

[3] = target: Calcium and integrin-binding protein 1 (Homo sapiens) (UniProt Q99828); test: Primary qHTS for Identification of Calcium Integrin Binding Protein 1 (CIB1) Competitor (AID 1508620); conditions: CIB1-GST / FITC-alphaIIb peptide fluorescence polarization; series mostly up to 114 µM;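 also: GST tagged CIB1 binding a fluorescein labelled alphaIIb integrin peptide tracer; top concentration of the series differs between compounds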
Sequence of Calcium and integrin-binding protein 1 (Homo sapiens) (Q99828 whole entry, looked up): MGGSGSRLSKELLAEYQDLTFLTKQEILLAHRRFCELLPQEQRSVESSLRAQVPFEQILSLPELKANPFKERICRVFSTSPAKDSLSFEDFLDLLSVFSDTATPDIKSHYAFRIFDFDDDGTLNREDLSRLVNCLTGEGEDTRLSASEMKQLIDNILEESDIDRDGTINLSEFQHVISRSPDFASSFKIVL
In short: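 CIB1-GST (1 uM final) and compound incubated 15 min at room temperature before adding FITC-alphaIIb peptide tracer (100 nM final). Competition for binding read by fluorescence polarization (ex 480, em 540) after another 15 min at room temperature.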

[4] = Primary qHTS for inhibitors of nuclear receptor binding SET domain protein 2 (NSD2) in an isogenic RCH-ACV NSD2 p.E1099K mutant (9B) (AID 1645876); conditions: RCH-ACV NSD2 E1099K (9B) viability, CellTiter-Glo, 72 h; series mostly up to 44.9 µM; also: nearly all actives have a fitted effect of over 70% in size; also: potency is read from the fitted curve at half-maximal effect
[5] = Primary qHTS for inhibitors of nuclear receptor binding SET domain protein 2 (NSD2) in an RCH-ACV wild type WT cells (2C) (AID 1645877); conditions: RCH-ACV (leukaemia line) NSD2 WT (2C) viability, CellTiter-Glo, 72 h; series mostly up to 44.9 µM; also: nearly all actives have a fitted effect of over 70% in size; also: potency is read from the fitted curve at half-maximal effect
[6] = target: Glutathione peroxidase 1 (Homo sapiens) (UniProt P07203); test: Primary qHTS Assay for Inhibitors of Recombinant Selenoprotein Glutathione Peroxidase 1 (GPX1) (AID 1845191); conditions: recombinant GPX1, GR-coupled NADPH fluorescence, 15 min; series mostly up to 48.8 µM; also: nearly all actives have a fitted effect of over 65% in size; also: potency is read from the fitted curve at half-maximal effect
Sequence of Glutathione peroxidase 1 (Homo sapiens) (P07203 whole entry, looked up): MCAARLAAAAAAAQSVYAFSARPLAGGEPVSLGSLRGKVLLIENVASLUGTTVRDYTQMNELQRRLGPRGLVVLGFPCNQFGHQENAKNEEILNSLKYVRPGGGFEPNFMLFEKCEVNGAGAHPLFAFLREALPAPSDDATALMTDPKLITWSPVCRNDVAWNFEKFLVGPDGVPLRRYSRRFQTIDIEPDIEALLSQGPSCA
In short: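 NADPH consumption tracked by fluorescence at 340/450 nm between t=0 and t=15 min, room temperature. Final mix: 10 nM GPX1, 100 nM glutathione reductase, 1 mM GSH, 0.5 mM NADPH, 0.5 mM cumene hydroperoxide, 0.01% BSA; 30 min compound–enzyme preincubation.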

[7] = target: Phospholipid hydroperoxide glutathione peroxidase GPX4 (Homo sapiens) (UniProt P36969); test: Primary qHTS Assay for Inhibitors of Recombinant Selenoprotein Glutathione Peroxidase 4 (GPX4) (AID 1845192); conditions: recombinant GPX4, GR-coupled NADPH fluorescence, 15 min; series mostly up to 50 µM; also: nearly all actives have a fitted effect of over 65% in size; also: potency is read from the fitted curve at half-maximal effect
Sequence of Phospholipid hydroperoxide glutathione peroxidase GPX4 (Homo sapiens) (P36969 whole entry, looked up): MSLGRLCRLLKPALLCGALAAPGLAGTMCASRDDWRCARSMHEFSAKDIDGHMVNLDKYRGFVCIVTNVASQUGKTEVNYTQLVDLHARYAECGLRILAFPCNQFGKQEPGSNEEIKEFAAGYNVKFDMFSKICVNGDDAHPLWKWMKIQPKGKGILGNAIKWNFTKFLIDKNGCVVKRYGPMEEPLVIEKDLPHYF
In short: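 NADPH consumption followed by fluorescence at 340/450 nm, t=0 and after 15 min at room temperature. Reaction started with cumene hydroperoxide (0.5 mM final) after 30 min compound–GPX4 preincubation; final 200 nM GPX4, 100 nM GR, 1 mM GSH, 0.5 mM NADPH.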

[8] = target: Luciferin 4-monooxygenase (Photinus pyralis) (UniProt P08659); test: Primary firefly luciferase (FLuc) qHTS assay for identification of artifact compounds. (AID 1845220); conditions: purified firefly luciferase, luminescence, 5 min; series mostly up to 54.1 µM; also: nearly all actives have a fitted effect of over 60% in size; also: potency is read from the fitted curve at half-maximal effect
In short: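 Compounds sat 15 min at room temperature with 10 uM luciferin and 10 uM ATP (pH 7.6 Tris acetate). Firefly luciferase (10 nM final) was then added, and luminescence was read 5 min later. Data normalized to no-enzyme and DMSO controls were Hill-fitted.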

[9] = Primary fluorescence-based thiol-reactive (MSTI) qHTS assay for identification of artifact compounds. (AID 1845221); conditions: MSTI thiol-reactivity probe, 1 h; series mostly up to 53.8 µM;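 also: thiol-reactive compounds lower the probe fluorescence signal; nearly all actives have a fitted effect of over 65% in size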
In short: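 Compounds were incubated 1 h at room temperature in the dark with the MSTI probe (4 uM) in PBS pH 7.4, 2% DMSO. Signals were normalized between Acetyl-MSTI and MSTI.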

[10] = tested on: Nanoluciferase (engineered Oplophorus gracilirostris luciferase); test: Primary Nanoluciferase (NLuc) qHTS assay for identification of artifact compounds. (AID 1845222); conditions: NLuc-conditioned medium, Nano-Glo luminescence, 5 min; series mostly up to 54.1 µM
In short: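 Luminescence from secreted NLuc (filtered, 1:55-diluted S16 cell medium) read 5 min after Nano-Glo substrate; compounds preincubated 15 min, RT. Hill fits of inhibition normalized to DMSO and no-enzyme.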

C33A = test: Primary qHTS to identify gynecologic anti-cancer compounds using libraries of approved drugs and bioactive compounds (AID 1345084); conditions: Gynecologic cancer cell panel viability, ATPlite luminescence, 48 h; series mostly up to 57.5 µM; also: nearly all actives have a fitted effect of over 55% in size; also: potency is read from the fitted curve at half-maximal effect
In short: (§1)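 Luminescence from the ATPlite ATP-monitoring reagent indicates viable cell number; lower signal means cytotoxicity. Cells received compound 16 h after seeding and were exposed for 48 h across five concentrations.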

CASKI = test: as above; conditions: Gynecologic cancer cell panel viability, ATPlite luminescence, 48 h; series mostly up to 57.5 µM
In short: as §1

Es-2 = test: as above; conditions: Gynecologic cancer cell panel viability, ATPlite luminescence, 48 h; series mostly up to 57.5 µM
In short: as §1

HeLa = test: as above; conditions: Gynecologic cancer cell panel viability, ATPlite luminescence, 48 h; series mostly up to 57.5 µM
In short: as §1

Hek293T = test: as above; conditions: Gynecologic cancer cell panel viability, ATPlite luminescence, 48 h, control line for the selectivity index; series mostly up to 57.5 µM
In short: as §1

JEG-3 = test: as above; conditions: Gynecologic cancer cell panel viability, ATPlite luminescence, 48 h; series mostly up to 57.5 µM
In short: as §1

OV90 = test: as above; conditions: Gynecologic cancer cell panel viability, ATPlite luminescence, 48 h; series mostly up to 57.5 µM
In short: as §1

PA-1 = test: as above; conditions: Gynecologic cancer cell panel viability, ATPlite luminescence, 48 h; series mostly up to 57.5 µM
In short: as §1

Tov-21-G = test: as above; conditions: Gynecologic cancer cell panel viability, ATPlite luminescence, 48 h; series mostly up to 57.5 µM
In short: as §1

Tov112D = test: as above; conditions: Gynecologic cancer cell panel viability, ATPlite luminescence, 48 h; series mostly up to 57.5 µM
In short: as §1

SMILES	Potency [1]	Potency [2]	outcome [3]	Potency [4]	Potency [5]	Potency [6]	Potency [7]	Potency [8]	Potency [9]	Potency [10]	Potency (C33A)	Potency (CASKI)	Potency (Es-2)	Potency (HeLa)	Potency (Hek293T)	Potency (JEG-3)	Potency (OV90)	Potency (PA-1)	Potency (Tov-21-G)	Potency (Tov112D)
Fc1ccccc1CNCc1ccc(-c2ccnc3[nH]ccc23)cc1	inactive	inactive	inactive	16.3 µM (active)	11.5 µM (active)	25.5 µM (active)	16.1 µM (active)	inactive	inactive	inactive	inactive	inactive	inactive	inactive	inactive	inactive	inactive	inactive	inactive	inactive
CNCCN(C)Cc1cn[nH]c1-c1ccc(OC2CC(OCCC3CCOCC3)C2)cc1 (configuration not stated)	–	–	inactive	–	–	inactive	inactive	–	–	–	–	–	–	–	–	–	–	–	–	–
CCCCc1nc(Cl)c(CO)n1Cc1ccc(-c2ccccc2-c2nnn[nH]2)cc1	–	inactive	inactive	inactive	inactive	–	inactive	inactive	inactive	–	inactive	inactive	inactive	inactive	inactive	inactive	inactive	inactive	inactive	inactive
CC1(C)SC2C(NC(=O)[C@H](NC(=O)N3CCNC3=O)c3ccccc3)C(=O)N2C1C(=O)O (some centres not stated)	inactive	–	inactive	inactive	inactive	inactive	inactive	inactive	inactive	inactive	inactive	inactive	inactive	inactive	inactive	inactive	inactive	inactive	inactive	inactive
COCCNCc1ccc(-c2cc3nccc(Oc4ccc(NC(=S)NC(=O)Cc5ccc(F)cc5)cc4F)c3s2)nc1	inactive	inactive	inactive	2.9 µM (active)	3.25 µM (active) and 2.35 µM (active)	inactive	inactive	inactive	inactive	inactive	–	inactive	–	–	–	inactive	–	31.6 µM (active)	inactive	–
COc1c(N2CC3CCCNC3C2)c(F)cc2c(=O)c(C(=O)O)cn(C3CC3)c12 (configuration not stated)	inactive	inactive	inactive	inactive	inactive	–	–	inactive	inactive	inactive	inactive	inactive	inactive	inactive	inactive	inactive	inactive	inactive	inactive	inactive
Nc1ccc(N)c([N+](=O)[O-])c1	–	–	–	–	–	–	–	–	–	–	inactive	inactive	inactive	inactive	inactive	inactive	–	inactive	inactive	inactive
c1ccc(-c2cnc(Nc3ccc(OCCN4CCCC4)cc3)s2)cc1	inactive	inactive	inactive	9.16 µM (active)	9.16 µM (active)	inactive	inactive	23.9 µM (active)	–	inactive	inactive	inactive	inactive	inactive	inactive	inactive	–	–	–	inactive
CC1(CO)CCCC2(C)C1C(OC(=O)c1ccccc1)C=C1C(=O)OCC12O (configuration not stated)	–	inactive	–	2.84 µM (active)	–	–	inactive	inactive	–	inactive	–	inactive	–	inactive	–	inactive	–	–	11.2 µM (active)	inactive
CC1(C)SC2C(NC(=O)[C@H](C(=O)O)c3ccsc3)C(=O)N2C1C(=O)O (some centres not stated)	inactive	inactive	inactive	inactive	inactive	–	inactive	inactive	inactive	inactive	inactive	inactive	inactive	inactive	inactive	inactive	inactive	inactive	inactive	inactive
CCNC(=O)[C@@H]1CCCN1C(=O)[C@H](CCCN=C(N)N)NC(=O)[C@H](CC(C)C)NC(=O)[C@@H](CC(C)C)NC(=O)[C@H](Cc1ccc(O)cc1)NC(=O)[C@H](CO)NC(=O)[C@H](Cc1c[nH]c2ccccc12)NC(=O)[C@H](Cc1cnc[nH]1)NC(=O)[C@@H]1CCC(=O)N1	inactive	inactive	inactive	inactive	inactive	–	inactive	inactive	inactive	inactive	inactive	inactive	inactive	inactive	inactive	inactive	inactive	inactive	inactive	inactive
C[C@@H](CN1CCC(n2c(=O)[nH]c3cc(Cl)ccc32)CC1)NC(=O)c1ccc2ccccc2c1	inactive	inactive	inactive	10.3 µM (active)	16.3 µM (active)	inactive	inactive	inactive	inactive	inactive	inactive	inactive	inactive	inactive	inactive	inactive	–	–	inactive	inactive
O=C(CC1NCCC[C@H]1O)Cn1cnc2cc(Br)c(Cl)cc2c1=O (some centres not stated)	inactive	inactive	inactive	inactive	–	–	–	inactive	–	inactive	inactive	inactive	inactive	inactive	inactive	inactive	inactive	–	inactive	inactive
